The list is not random: actives were taken first. Their share in the collection is about 4%.
Mtb FBA inh: Mtb FBA enzyme inhibitors, primary screen, biochemical, fluorescence, strain H37Rv. purified M. tuberculosis FBA, fluorescence read-out. inhibition, % at 1 µM. 360,000 compounds, 2.3% hits. AID 588726, 2011;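 further: 0% = vehicle and 100% = reference inhibitor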
Rv3671c protease: Rv3671c serine protease inhibitors, primary screen, biochemical, fluorescence polarization, M. tuberculosis H37Rv | P9WHR9 | inhibition, % at 5.96 µM | 320,000 compounds, 0.048% hits | AID 2606, 2010; in the data active means inhibition above about 38%;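 further: extracellular domain of Rv3671c used as enzyme; 0% = enzyme with DMSO and 100% = no enzyme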
Target sequence (P9WHR9 whole entry, looked up, the tested form may be a part): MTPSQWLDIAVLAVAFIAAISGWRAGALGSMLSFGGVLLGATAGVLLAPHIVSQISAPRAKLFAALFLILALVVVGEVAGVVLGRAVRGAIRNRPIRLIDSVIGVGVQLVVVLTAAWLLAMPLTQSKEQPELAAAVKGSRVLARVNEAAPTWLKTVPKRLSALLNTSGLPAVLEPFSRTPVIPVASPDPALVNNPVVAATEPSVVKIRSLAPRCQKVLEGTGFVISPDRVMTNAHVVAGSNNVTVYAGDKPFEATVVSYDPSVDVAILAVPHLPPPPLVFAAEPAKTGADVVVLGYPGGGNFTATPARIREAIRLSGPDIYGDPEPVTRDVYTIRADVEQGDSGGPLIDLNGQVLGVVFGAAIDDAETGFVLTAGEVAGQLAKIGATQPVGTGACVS
Mtb betalactam: beta-lactam sensitization of Mtb H37Rv, H37Rv; M. tuberculosis H37Rv growth with meropenem, percent inhibition; inhibition, % at 25 µM; AID 434955, 2010; 330,000 compounds, 0.27% hits; call rule not given here;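 further: growth measured after seven days incubation then overnight dye step; 0% = bacteria only wells and 100% = bacteria with antibiotic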
GDH-TPI counter-1: GDH-TPI coupling enzyme inhibitors, primary screen, artefact control for M. tuberculosis FBA inhibitor project, biochemical, absorbance, full deck; inhibition, % at 4.8 µM; GDH-TPI coupled enzyme counterscreen, NADH absorbance; 360,000 compounds, 1.2% hits; AID 588335, 2011; in the data active means inhibition above about 30%;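 further: 0% = DMSO wells and 100% = wells lacking the enzyme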
RecA intein inh: Mtb RecA intein splicing inhibitors, primary screen, biochemical, fluorescence, HTS; cell-free RecA intein splicing; inhibition, % (concentration not given with the values); 290,000 compounds, 0.75% hits; AID 2221, 2009; in the data active means inhibition above about 30%;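 further: 0% = vehicle wells and 100% = reference inhibitor control wells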
UGM FP inh: M. tuberculosis UGM enzyme inhibitors, primary screen, biochemical, fluorescence polarization, single point; purified UGM, fluorescence polarization probe displacement; inhibition, % at 10 µM; 320,000 compounds, 0.06% hits; in the data active means inhibition above about 10%, passing the limit was not always enough
Mtb FBA inh conf: M. tuberculosis aldolase blockers, biochemical, fluorescence, strain H37Rv, confirmation; shares compounds with Mtb FBA inh; purified M. tuberculosis FBA, fluorescence read-out; inhibition, % at 1 µM; 5,600 compounds, 78% hits;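 further: 0% = vehicle wells and 100% = reference inhibitor wells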
GDH-TPI counter-2: GDH-TPI coupling enzyme inhibitors, artefact control for M. tuberculosis FBA inhibitor project, biochemical, fluorescence, high throughput | 5,600 compounds, 81% hits | shares compounds with Mtb FBA inh | inhibition, % at 1 µM | GDH-TPI coupled enzyme counterscreen; in the data active means inhibition above about 10%
* = called active by the depositor; nt = no result given; + = active, no number. Unless noted, no stated cut-off is given here; in the data, active means inhibition above about 27%; inactive means the rest.

SMILES	Mtb FBA inh	Rv3671c protease	Mtb betalactam	GDH-TPI counter-1	RecA intein inh	UGM FP inh	Mtb FBA inh conf	GDH-TPI counter-2
Cc1ccc(-c2nc3ncccc3o2)cc1NC(=O)C(C)C	55.4*	6.6	-0.8	11.4	1.3	1.6	18.3	8.7
Cc1ccccc1NC(=O)CSc1nnc(C2CC2)n1CC1CCCO1 (stereo not given)	-2.8	3.0	-8.0	-0.8	7.0	0.7	nt	nt
CN(C)c1ccc(-c2ccnc3c2CC(C)(C(=O)NCc2ccco2)O3)cc1 (stereo not given)	31.4*	nt	nt	14.2	nt	nt	73.2*	52.3*
Cc1ccc(-c2nc3ncccc3o2)cc1NC(=O)c1ccccc1	0.1	5.8	0.5	2.4	1.0	-2.3	nt	nt
Cc1cccn2c(=O)c3cc(C#N)c(=NC(=O)c4cccs4)n(CC(C)C)c3nc12	35.4*	-0.5	-9.1	1.5	-80.8	-0.1	+	190.1*
O=C(NC1CCCC1)c1ccc2c(c1)N(Cc1ccc(F)cc1)CCS2	71.7*	-9.4	3.5	5.0	0.3	1.3	0.7	1.6
Cn1c2ccccc2c(=O)c2ccc(NCCc3cccs3)cc21	108.8*	-13.2	90.5	30.4	nt	-3.1	4.7	-0.7
Cn1c(C(=O)NCCCN2CCCC2=O)cc2c(=O)n(C)c3ccccc3c21	10.6	3.8	-6.5	-13.9	1.1	-2.1	nt	nt
Cc1c(C(=O)Nc2cccc(F)c2)cnn1-c1ccccc1	2.3	-17.0	3.6	0.0	0.6	-1.6	nt	nt
Cc1ccc(C2C3=C(CC(C)(C)CC3=O)Nc3onc(C)c32)cc1 (stereo not given)	46.1*	-1.1	1.3	5.4	1.0	2.5	2.6	-1.4
O=c1c2ccccc2oc2ccccc12	1.5	nt	nt	11.8	nt	nt	nt	nt
Nc1cc(Cl)ccc1C(=O)OCC(=O)NCC1CCCO1 (stereo not given)	52.6*	-5.1	-2.9	15.3	nt	4.7	106.4*	74.3*
CN(C)c1ccc(N2C(=NC(=O)COc3ccccc3)SC3CS(=O)(=O)CC32)cc1 (stereo not given)	-1.2	-1.5	-9.7	4.3	-1.4	0.4	nt	nt
COc1ccc(CCNC(=O)c2cc3c(=O)n4ccccc4nc3n(C3CCCCC3)c2=N)cc1	16.1	4.9	90.7	0.0	-26.9	0.6	nt	nt
CCc1ccc(Nc2ncc3c(n2)CC(C)(C)CC3=O)cc1	34.6*	-12.4	-3.3	17.0	nt	-1.2	+	172.4*
O=C(O)CCCCCNS(=O)(=O)c1ccc2c3c(cccc13)C(=O)N2	40.5*	nt	-0.6	10.4	-188.4	0.8	90.3*	66.7*
CN(C)/C=N/c1nc2nccc(-c3ccc(F)cc3)n2n1	87.7*	2.8	-9.6	0.6	-0.1	0.3	62.5*	56.0*
CC1(C)CC(=O)C2=C(C1)Nc1[nH]c(=S)[nH]c(=O)c1C2c1ccccc1 (stereo not given)	4.3	2.3	-7.8	7.3	0.1	2.0	nt	nt
CCN(CC(=O)NCc1cccs1)C(=O)CCOc1ccccc1	8.0	-0.7	0.0	2.6	nt	-1.7	nt	nt
Cc1cc(=O)[nH]c2nc3ccccc3n12	47.3*	nt	nt	15.9	nt	nt	75.6*	59.7*
COc1ccc2cc(C(=O)C3CCCN(Cc4cccc(C)n4)C3)ccc2c1 (stereo not given)	29.4*	1.2	96.2	2.5	2.9	0.2	46.9*	40.1*
COc1ccc(-c2ccc(C(=O)C3CC3)cc2)cc1	59.9*	-1.4	10.2	3.5	-1.6	-1.2	51.8*	44.5*
Cc1ccnc2nc(C(=O)OCC(=O)N(CC(C)C)C3CCS(=O)(=O)C3)nn12 (stereo not given)	0.6	-4.6	-6.0	5.6	nt	-1.4	nt	nt
CCc1cccc(NC(=O)Cn2c(=O)c3cccn3c3ccccc32)c1	0.3	-6.8	-7.5	16.2	1.3	-1.0	nt	nt
Cc1ccc(N(CC(O)CN2CCOCC2)S(=O)(=O)c2ccc([N+](=O)[O-])cc2)cc1 (stereo not given)	1.5	-8.0	-28.0	2.2	nt	3.2	nt	nt
SMILES	Mtb FBA inh	Rv3671c protease	Mtb betalactam	GDH-TPI counter-1	RecA intein inh	UGM FP inh	Mtb FBA inh conf	GDH-TPI counter-2
COCCCn1c(SCC(=O)N2CCCC2=O)nc2ccccc2c1=O	-2.2	nt	nt	0.9	nt	nt	nt	nt
Cc1ccc(S(=O)(=O)NN2C(=O)c3ccccc3NC2c2ccccc2)cc1 (stereo not given)	20.1	-1.0	1.4	3.8	-0.2	-0.4	nt	nt
CC(C)Nc1nc(Cl)nc(N(C#N)CN2C(=O)c3ccccc3C2=O)n1	1.8	-1.9	6.2	9.0	2.2	-0.2	nt	nt
CCOc1ccc(CNC(=O)c2ccc3c(c2)N(CC)CCS3)cc1	70.9*	2.2	-2.0	6.2	-6.5	0.4	122.3*	88.2*
O=C(O)CC/C(=N/NC(=O)c1cn(-c2ccccc2)nc1-c1ccccc1)C(=O)O	31.1*	-0.1	1.1	2.3	3.1	0.8	65.8*	63.5*
CC(=O)N/C(=C\c1ccccc1)C(=O)OCC(=O)N(CC(C)C)c1c(N)n(Cc2ccccc2)c(=O)[nH]c1=O	5.8	-3.3	-0.5	0.7	nt	-0.9	nt	nt
CC(=O)Nc1cc(-c2ccccc2N(C)C)cn2c(-c3cccc(C(F)(F)F)c3)cnc12	5.9	nt	nt	8.0	nt	nt	nt	nt
CCOC(=O)c1cn2cccnc2n1	103.8*	6.3	-6.9	11.4	-1.8	-0.4	151.2*	134.0*
N#Cc1cc(Cl)c(NCC2CCCO2)cc1C#N (stereo not given)	37.6*	5.3	6.9	21.4	nt	3.8	76.6*	65.4*
Cc1cc(C)c(NC(=O)c2cn3c4c(c(N5CCN(C)CC5)c(F)cc4c2=O)OCC3C)c(C)c1 (stereo not given)	27.6*	-7.2	-5.1	5.6	-3.4	nt	+	+
CCCSc1cc(NCCOC(C)=O)c([N+](=O)[O-])c2nonc12	-0.4	-1.4	25.7	7.9	7.7	-0.5	nt	nt
N#Cc1ccccc1COC(=O)c1cccnc1N	46.0*	-10.9	5.1	6.8	0.5	-1.8	152.8*	96.4*
COc1cc(/C=N/NC(=O)c2ccc(C)nc2)cc([N+](=O)[O-])c1O	-14.2	-1.5	10.4	24.4	-0.9	-0.3	nt	nt
COc1ccccc1-n1c(=O)[nH]c2c(C(N)=O)nc(C3CCCCC3)nc21	27.2*	4.0	-1.5	17.5	3.7	-0.5	+	+

Bioassay records from PubChem BioAssay.
